# Data published in the supplement of paper PMC10037445.
# In all, about 2,900 compounds were measured (“NF-kB SEAP reporter activity, fold change vs agonist alone”: median about 0.99, highest 2% from about 2.6 on). The list comes from a sample in which the highest values are over-represented; it also holds similar structures and randomly drawn compounds.
# Tests used:
# [1] = system: RAW-Dual; test: NF-kB SEAP reporter activity, fold change vs agonist alone; higher = enhanced NF-kB activity; settings: library stock concentration (final ~1000-fold dilution): 10 mM, cytotoxicity flag (confluency mask): not cytotoxic
# In short: (§1)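 After 50 nL of library stock was delivered by pin tool to RAW-Dual macrophages (50,000 cells/well, DMEM, 384-well plates), a PRR agonist was added 1 h later and the plates were kept at 37 °C, 5% CO2. Twenty hours later, IRF was read from supernatant by QuantiLuc luminescence and NF-κB by QuantiBlue absorbance at 620 nm. Reporter activity is stated as fold change over agonist-alone wells. Wells with IncuCyte confluency under 70% of agonist controls in both mask sets were counted as cytotoxic.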
# [2] = system: RAW-Dual; test: NF-kB SEAP reporter activity, fold change vs agonist alone; cytotoxicity flag (confluency mask): not cytotoxic; higher = enhanced NF-kB activity
# In short: as §1
# [3] = agonist: ODN 1826 (TLR9) 0.5 ug/mL
# [4] = agonist: Pam2CSK4 (TLR2/6) 0.1 ug/mL
# [5] = agonist: Pam3CSK4 (TLR2/1) 0.1 ug/mL
Structure (SMILES),NF-kB SEAP reporter activity ([1]; agonist: Imiquimod (TLR7) […]),NF-kB SEAP reporter activity ([1]; agonist: MPLA (TLR4) […]),NF-kB SEAP reporter activity ([2]; agonist: LPS (TLR4) 0.1 ug/mL),"NF-kB SEAP reporter activity [2, 3]","NF-kB SEAP reporter activity [2, 4]","NF-kB SEAP reporter activity [2, 5]"
Cn1ncc(Cl)c1-c1cc(C(=O)NC(CN)Cc2ccc(F)c(F)c2)oc1Cl (stereo unspecified),1.61,1.61,–,–,–,–
Cn1ncc(Cl)c1-c1cc(C(=O)NC(CN)Cc2ccc(F)c(F)c2)oc1Cl (stereo unspecified) (library stock concentration (final ~1000-fold dilution): 10 mM),–,–,1.03,2.35,1.07,1.44
CCOC(=O)C(CCc1ccccc1)NC(C)C(=O)N1Cc2ccccc2CC1C(=O)O.Cl (stereo unspecified),1.02,1.03,–,–,–,–
CCOC(=O)C(CCc1ccccc1)NC(C)C(=O)N1Cc2ccccc2CC1C(=O)O.Cl (stereo unspecified) (library stock concentration (final ~1000-fold dilution): 10 mM),–,–,0.94,1.07,1.26,1.05
CC(NC(=O)c1c(N)nn2cccnc12)c1cc2cccc(C#Cc3cnn(C)c3)c2c(=O)n1-c1ccccc1 (stereo unspecified) (library stock concentration (final ~1000-fold dilution): 10 mM),–,–,2.34,1.3,0.628,0.931
CC(Nc1ncnc(N)c1C#N)c1cc2cccc(-c3ccc(=O)n(C)c3)c2c(=O)n1C(C)C (stereo unspecified) (library stock concentration (final ~1000-fold dilution): 10 mM),–,–,4.83,0.722,1.22,3.02
CC(NC(=O)c1c(N)nn2cccnc12)c1cc2cccc(C#Cc3cnn(C)c3)c2c(=O)n1-c1ccccc1 (stereo unspecified),1.18,1.44,–,–,–,–
CC(Nc1ncnc2[nH]cnc12)c1cc2cccc(Cl)c2c(=O)n1-c1ccccc1 (stereo unspecified),0.473,0.709,–,–,–,–
CC(Nc1ncnc2[nH]cnc12)c1cc2cccc(Cl)c2c(=O)n1-c1ccccc1 (stereo unspecified) (library stock concentration (final ~1000-fold dilution): 10 mM),–,–,0.744,0.653,0.665,0.549
CC(Nc1ncnc(N)c1C#N)c1cc2cccc(-c3ccc(=O)n(C)c3)c2c(=O)n1C(C)C (stereo unspecified),1.22,2.8,–,–,–,–
Cc1cccc(C)c1OCC(=O)NC(Cc1ccccc1)C(O)CC(Cc1ccccc1)NC(=O)C(C(C)C)N1CCCNC1=O (stereo unspecified),1.63,2.06,–,–,–,–
Cc1cccc(C)c1OCC(=O)NC(Cc1ccccc1)C(O)CC(Cc1ccccc1)NC(=O)C(C(C)C)N1CCCNC1=O (stereo unspecified) (library stock concentration (final ~1000-fold dilution): 10 mM),–,–,1.37,2.09,0.396,1.03
Cc1ccc(S(=O)(=O)O)cc1.NC(=O)c1cccc2cn(-c3ccc(C4CCCNC4)cc3)nc12 (stereo unspecified) (library stock concentration (final ~1000-fold dilution): 10 mM),–,–,1.04,0.181,1.41,1.1
Cc1ccc(S(=O)(=O)O)cc1.NC(=O)c1cccc2cn(-c3ccc(C4CCCNC4)cc3)nc12 (stereo unspecified),0.663,1.04,–,–,–,–
Cc1nc2ccc(CN(C)c3ccc(C(=O)NC(CCC(=O)O)C(=O)O)s3)cc2c(=O)[nH]1 (stereo unspecified) (library stock concentration (final ~1000-fold dilution): 10 mM),–,–,1.56,1.93,1.31,1.7
Cc1nc2ccc(CN(C)c3ccc(C(=O)NC(CCC(=O)O)C(=O)O)s3)cc2c(=O)[nH]1 (stereo unspecified),1.78,1.45,–,–,–,–
CNc1ccc([N+](=O)[O-])cc1-n1cnc(-c2ccc(C(F)(F)F)cc2)c1 (library stock concentration (final ~1000-fold dilution): 10 mM),–,–,4.5,1.91,0.926,1.08
CNc1ccc([N+](=O)[O-])cc1-n1cnc(-c2ccc(C(F)(F)F)cc2)c1,1.24,2.01,–,–,–,–
O=C(Cc1ccccc1)Nc1nnc(NC2CCN(c3nnc(NC(=O)Cc4ccccc4)s3)CC2)s1 (library stock concentration (final ~1000-fold dilution): 10 mM),–,–,1.41,0.773,0.514,0.64
O=C(Cc1ccccc1)Nc1nnc(NC2CCN(c3nnc(NC(=O)Cc4ccccc4)s3)CC2)s1,0.998,1.26,–,–,–,–
COc1ccc(C2CC(=O)c3c(O)cc(O)cc3O2)cc1O (stereo unspecified) (library stock concentration (final ~1000-fold dilution): 10 mM),–,–,1.12,1.2,1.26,1.33
COc1ccc(C2CC(=O)c3c(O)cc(O)cc3O2)cc1O (stereo unspecified),1.28,1.11,–,–,–,–
O=C(O)CCN1C(=O)/C(=C2/C(=O)Nc3ccc(Cl)cc32)SC1=S (library stock concentration (final ~1000-fold dilution): 10 mM),–,–,1.86,0.841,1.4,1.57
O=C(O)CCN1C(=O)/C(=C2/C(=O)Nc3ccc(Cl)cc32)SC1=S,0.954,1.18,–,–,–,–
COc1cc(-c2oc3cc(O)cc(O)c3c(=O)c2OC2OC(CO)C(O)C(O)C2OC2OC(C)C(O)C(O)C2O)ccc1O (stereo unspecified) (library stock concentration (final ~1000-fold dilution): 10 mM),–,–,1.2,0.987,1.01,0.949
